Assay results from the supplement of paper PMC6555819.

Legend:
Experiment in all cases: PBM binding z-score (relative to random genomic background probes); higher = stronger binding; sequences stand for … in GC…GCGATTGACAGCGTAGAATGAAGG
[1] = tested on: LXRa homodimer (NR concentration 270 nM)
Summary of the method: (§1)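 Scanned fluorescence from custom Agilent 4×180K protein-binding microarrays was regression-normalized. Binding z-scores use random background probes as reference. Ligand-free nuclear receptor dimers were incubated on the arrays for 1 h and detected with antibodies against each partner (one per run).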

[2] = tested on: LXRb homodimer (NR concentration 270 nM)
Summary of the method: as §1

[3] = tested on: PPARg:RXRa (NR concentration 180 nM, RXRa partner concentration 90 nM)
Summary of the method: as §1

[4] = tested on: PPARg:RXRa 270nM:90nM, anti-RXR (NR concentration 270 nM, RXRa partner concentration 90 nM)
Summary of the method: as §1

[5] = tested on: PPARg:RXRa 30nM:10nM, anti-RXR (NR concentration 30 nM, RXRa partner concentration 10 nM)
Summary of the method: as §1

[6] = tested on: PPARg:RXRa 90nM:30nM, anti-RXR (NR concentration 90 nM, RXRa partner concentration 30 nM)
Summary of the method: as §1

[7] = tested on: PPARg:RXRa DBDmut IVT, anti-RXR (DBD mutation: RXRa K156A/R161A, NR concentration 270 nM, RXRa partner concentration 90 nM)
Summary of the method: as §1

[8] = tested on: LXRa:RXRa (NR concentration 270 nM, RXRa partner concentration 90 nM)
Summary of the method: as §1

Row | Sequence | PBM binding z-score [1] | PBM binding z-score [2] | PBM binding z-score [3] | PBM binding z-score [4] | PBM binding z-score [5] | PBM binding z-score [6] | PBM binding z-score [7] | PBM binding z-score [8]
1 | ATCGAAAGGTCAACGAGGTGAGTATACACCGTTT | 4.35 | 3.41 | 8.38 | 7.87 | 5.13 | 7.2 | 3.84 | –
2 | GGAACGAGGTCAAAGTTGATAGCATCTGTCGACG | 1.61 | 2.26 | – | 8.63 | 8.72 | 9.4 | 6.14 | 5.98
3 | CGTCAAAGGTCAAGGTCAGTGAAAGAGACTCGAA | 3.09 | 3.05 | – | 8.78 | 6.2 | 8.38 | 4.74 | –
4 | CAAACGAGGTCAAAGGTCAAAGTCGAGCCAACCA | 7.06 | 4.76 | 13.9 | 11.2 | 13.8 | 13.8 | 7.13 | –
5 | CAAACAAGGTCAAAGGTCAAAGTCGAGCCAACCA | 6.4 | 4.04 | 13.5 | 11 | 13.5 | 13.5 | 6.43 | –
6 | TATACGGGGTCAAAGGCCAGAGTACGAATGTCGA | 4.73 | 5.42 | – | 9.09 | 7.56 | 9.05 | 4.38 | –
7 | CAAACGAGGTCACAGAGGTCAAAGTCCGTGCGTA | 8.64 | 3.01 | 9.94 | 8.76 | 6.47 | 8.53 | 6.82 | –
8 | ACTTAGGGGTCAACGAGGTTATAGCACGCGTATA | 2.91 | 2.35 | 9.33 | 8.62 | 6.08 | 8.5 | 5.4 | –
9 | CAAACAAGGTCACAGAGGTCAAAGTCCGTGCGTA | 8.49 | 3.24 | 9.2 | 8.4 | 5.17 | 7.73 | 6.04 | –
10 | TCTAGTAGGTCAAAGGTCACACACTCGAAATGCG | 5.52 | 2.6 | – | 11.6 | 13 | 14.2 | 8.19 | –
11 | CAAACAAGGTCACCGGAAGGTCAAAGTCCGCATG | 6.36 | 2.43 | 8.84 | 7.81 | 4.78 | 7.17 | 5.54 | –
12 | GCTTACGGGTCAAAGGTCATAGCATGAATAGAAT | 4.02 | 1.77 | – | 10.4 | 12.9 | 12.5 | 5.72 | –
13 | CGTCAAAGTTCAAGGTCACGTAACAGAAAGCAGC | 5.71 | 2.05 | 6.83 | 6.7 | 3.83 | 5.84 | 2.03 | –
14 | CAAAATAGGTCAAAGGTCAAAGTCGAGCCAACCA | 6.17 | 3.52 | 13.7 | 11.5 | 12.6 | 13.3 | 8.15 | –
15 | CAAACGAGGTCAAGAGGTCAAAGTCCGCTTCCCG | 7.48 | 2.92 | 9.67 | 7.84 | 5.59 | 7.61 | 6.04 | –
16 | CAAACGAGGTCACCGGAAGGTCAAAGTCCGCATG | 6.35 | 2.17 | 9.26 | 8.2 | 5.78 | 7.55 | 6.23 | –
17 | CTACCAAGGTCAACAAGGTCGTTGATTACTATTC | 3.79 | 1.23 | 5.57 | 6.01 | 2.68 | 4.51 | 4.52 | –
18 | CGTCTAAGGTCATAGGAGGTCAGTGAAGACAGAT | 5.68 | 1.55 | 6.42 | 6.7 | 3.31 | 5.55 | 3.95 | –
19 | TTACCAAGGTCAAAGGTCGTTGATGCACGCCTTG | 4.68 | 1.83 | – | 8.91 | 8.91 | 10.4 | 4.35 | –
20 | CGTCAAAGGTCAATGCTAGGTCAGTGAAAGCATT | 4.73 | 3.46 | 8.14 | 8.21 | 5.21 | 7.67 | 4.79 | –
21 | ACTCGGAGGTCAAAGGTCAGAGCTACGCCAGTGA | 5.1 | 2.98 | – | 9.47 | 9.38 | 10.2 | 4.46 | –
